Data on 40 compounds can be found in PubChem BioAssay (Tox21).

Where “and” joins values, the source holds several entries; their conditions need not be identical. Equal values may be shown once. Records with an inconclusive call do not appear. A call without a number means that no potency is given here. Calls of active or inactive are those of the source. Calls come from the whole dose curve; as a rule, active = well fitted activation curve with a large enough effect in the repeat runs; inconclusive = weak or mixed curves; inactive = flat fitted curve, though single readings scatter.
Potency is the fitted concentration of half-maximal effect.

The nature of the assay: A CellTox Green Cytotoxicity Assay to monitor cytotoxicity in HEK293 cells - 24 hour (AID 1224875). Note: nearly all actives have a fitted effect of over 45% in size. To be noted: CellTox Green fluorescence; series mostly up to 76.8 µM; activity change: at the top concentration. The source says:
National Center for Advancing Translational Sciences [NCATS]
NIH Chemical Genomics Center [NCGC]
U.S. Environmental Protection Agency [EPA]
National Institutes of Environmental Health Sciences [NIEHS]
National Toxicology Program [NTP]
Cell-based models are critical for drug discovery. Determining the natural cytotoxic effects resulting from test compounds is an essential research activity. A CellTox Green Cytotoxicity Assay to monitor cytotoxicity in real time of continues cell culture during 40 hours of the compound treatment was used to screen Tox21 10K library compounds in Hek293 cells. CellTox Green Cytotoxicity Assay is a nonlytic, homogeneous, biofluorescent method to measure cytotoxicity in cell culture after experimental manipulation. The assay system uses a proprietary asymmetric cyanine dye that is excluded from viable cells but preferentially stains the dead cell's DNA. […] Viable cells produce no appreciable increases in fluorescence. Therefore, the fluorescence signal produced by the binding interaction with dead cell DNA is proportional to cytotoxicity.
The mixture of Hek293 cell suspension and reagents were dispensed at 600cells/6 ul/well in 1536-well tissue culture treated black solid bottom plates using a Multidrop dispenser. After the assay plates were incubated at a 37 C/5% CO2 incubator for 5 hours, 23 nL of compounds dissolved in DMSO, positive and negative controls was transferred to the assay plate by a pintool work station. The plates were incubated at 37 C for 40 hours. The fluorescence intensity were measured at 0h, 8h, 16h, 24h, 32h and 40h time points using ViewLux plate reader during compound treatment.
In the case of `ClC(Cl)(Cl)c1ccccc1`, the Potency result is “inactive”.

As for `CCC(=O)Nc1ccc(Cl)c(Cl)c1`, the Potency result is “inactive”.

In the case of `Nc1ccc([N+](=O)[O-])cc1N`, the Potency entry is “inactive”. With `CS(=O)(=O)NC(=O)c1cc(Oc2ccc(C(F)(F)F)cc2Cl)ccc1[N+](=O)[O-]`, the Potency result is “inactive”. `Oc1ccc(Cl)cc1Cl`: the Potency entry was “inactive”.

Consider `CCOP(=S)(OCC)OP(=S)(OCC)OCC`, for which the Potency entry was “inactive”. With `[Cl-].[Cl-].[Cl-].[Fe+3]`, the Potency entry is “inactive”.

For the compound `CC(C)(c1ccccc1)c1ccc(O)c(C(C)(C)c2ccccc2)c1`, the Potency was 43.2 µM (active) and 49 µM (active).

For `Oc1ccc(Cl)cc1Cc1ccccc1`, the Potency is 8.71 µM (active). For the compound `CNC(=S)S`, the Potency entry was “inactive”. On the same count and under the same terms, to `[CH3][Sn]([Cl])([Cl])[Cl]` belongs “inactive”; to `CC(C)(C#N)N=NC(C)(C)C#N`, “inactive”; to `CNC(=O)Oc1cccc2c1OC(C)(C)C2`, “inactive”. The same measure, in the same setting: to `CC1=C(C(=O)Nc2ccccc2)SCCO1` belongs “inactive”. On to `O=C(O)c1nn(Cc2ccc(Cl)cc2Cl)c2ccccc12`, for which the Potency result is “inactive”. With `Clc1ccccc1-c1nnc(-c2ccccc2Cl)nn1`, the Potency entry was “inactive”. On to `CCOP(=O)(OCC)OCC`, for which the Potency entry was “inactive”. For the compound `N#Cc1nn(-c2c(Cl)cc(C(F)(F)F)cc2Cl)c(N)c1S(=O)C(F)(F)F` (stereo not given), the Potency result was “inactive”. Same read-out and setting: to `CCNc1nc(Cl)nc(NC(C)(C)C#N)n1` belongs “inactive”.

For the compound `Cc1ccc(N=CN(C)C=Nc2ccc(C)cc2C)c(C)c1`, the “activity change” value was -1.86% [at 35.3 µM, active compounds read high] (inactive).

Consider `O=NN(c1ccccc1)c1ccccc1`, for which the Potency result is “inactive”. Take `CC1(C)C(C(=O)OC(C#N)c2cccc(Oc3ccccc3)c2)C1(C)C` (stereo not given): the Potency entry was “inactive”. In the case of `CC[n+]1c(-c2ccccc2)c2cc(N)ccc2c2ccc(N)cc21`, the Potency result was “inactive”. Turning to `N#CC(c1ccccc1)c1ccccc1`, the Potency result was “inactive”. On the same count and under the same terms, to `O=C1Nc2ccc(Cl)cc2C(c2ccccc2)=NC1O` (stereo not given) belongs “inactive”.

`CCN(CC)C(=O)C(C)Oc1cccc2ccccc12` (stereo not given): the Potency result was “inactive”. On the same count and under the same terms, to `C=CC(Cl)CCl` (stereo not given) belongs “inactive”; to `ClCC(Cl)CCl`, “inactive”; to `ClC(Cl)(Cl)Br`, “inactive”. Regarding `COP(=O)(NC(C)=O)SC` (stereo not given), the Potency result was “inactive”.

For the compound `N#CCCCCC#N`, the Potency result is “inactive”. In the case of `CC(C)=CC1C(C(=O)OCc2cccc(Oc3ccccc3)c2)C1(C)C` (stereo not given), the Potency result is “inactive”.

Turning to `CCCCOCCOC(C)=O`, the Potency result was “inactive”. With `Cl`, the Potency result is “inactive”. Still for that read-out and setting: to `C[N+](C)(C)C` belongs “inactive”; to `OCCOCCO`, “inactive”; to `COc1ccc(C=O)cc1OC`, “inactive”. As to `COC(=O)Nc1nc2ccccc2[nH]1`, the Potency result is “inactive”. Turning to `CC(C)Nc1ccc(Nc2ccccc2)cc1`, the Potency was 48.8 µM (active) and 54.9 µM (active). With `O=C1CCCO1`, the Potency entry was “inactive”.
